Data as given in PubChem BioAssay AID687028 (Broad Institute, 2013).
Out of some 1,400 compounds screened, about 55 (4%) were called active. No rule for the calls is given here. Not all results are given here. Measured potencies and affinities stand elsewhere.

Assay: A549 cell toxicity, dose response, cytotoxicity control, plate reader, cherry-pick samples (AID 687028);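 also: cells incubated with compound for three days before reading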
Settings: series mostly up to 19.5 µM; activity change, negative = toxicity: at the top concentration
With COc1ccc(OC)c(NC(=O)NNS(=O)(=O)c2ccc(C)cc2C)c1 the “activity change, negative = toxicity” value was 10.2% (inactive).
In the case of Cc1ccc(C)c(NC(=O)CN2C(=O)C3CC=CCC3C2=O)c1 (stereo not given), the “activity change, negative = toxicity” value is reported as 2.15% (inactive).
With CC1(C(=O)Nc2cccc(OC(F)(F)F)c2)Cc2c(-c3cccc(C(N)=O)c3)ccnc2O1 (stereo not given) the “activity change, negative = toxicity” value was -15.9% (inactive).
With CC1(C(=O)NCc2cccc(C(F)(F)F)c2)CCN1Cc1cc2ccccc2o1 (stereo not given) the “activity change, negative = toxicity” value was 5.37% (inactive).
With C[C@H](CO)N1C[C@H](C)[C@@H](CN(C)S(=O)(=O)c2cn(C)cn2)Oc2ccc(NC(=O)Nc3cccc4ccccc34)cc2CC1=O the “activity change, negative = toxicity” value was 4.45% [at 21 µM] (inactive).
For O=C(N[C@@H]1c2ccccc2CC[C@@H]1OCc1ccccc1)c1ccc(C(F)(F)F)cc1, the “activity change, negative = toxicity” value was -0.699% (inactive).
In the case of CCCn1c(NCc2ccc(N(C)C)cc2)nc2ccccc21, the “activity change, negative = toxicity” value is reported as 3.28% (inactive).
In the case of COc1ccc(CNC(=O)COC(=O)CN2C(=O)NC3(CCCC3)C2=O)cc1, the “activity change, negative = toxicity” value is reported as 2.48% (inactive).
With CCC(c1nnnn1-c1c(C)cccc1C)N1CCN(C/C=C/c2ccccc2)CC1 (stereo not given) the “activity change, negative = toxicity” value was -4.93% (inactive).
For O=C1CCCC(c2ccccc2)N1 (stereo not given), the “activity change, negative = toxicity” value was 1.97% (inactive).
In the case of COc1cc(C(=S)N2CCCCC2)ccc1OCC(=O)Nc1ccc(F)cc1, the “activity change, negative = toxicity” value is reported as -0.726% (inactive).
For Cc1ccc(NC(=O)CN2CCC(NC(=O)c3cccc(F)c3)CC2)cc1C, the “activity change, negative = toxicity” value was 4.03% (inactive).
With COc1ccc(CCN2C(=O)CSCC2(C)C(=O)Nc2ccc3c(c2)OCCO3)cc1OC (stereo not given) the “activity change, negative = toxicity” value was 2.93% (inactive).
For CCN1CCN(C(=O)C2CC(=O)N(c3ccc(Cl)cc3)C2)CC1 (stereo not given), the “activity change, negative = toxicity” value was 4.04% (inactive).
With COc1cccc(N2CC(C(=O)Nc3ccc(F)cc3)CC2=O)c1 (stereo not given) the “activity change, negative = toxicity” value was 3.92% (inactive).
For CCOc1ccc(/C=N/n2nnnc2N)cc1OCC, the “activity change, negative = toxicity” value was 14.9% (inactive).
For CC(C)(C)N(Cc1ccccc1)C(=O)COC(=O)C1CCN(c2ccc(C(F)(F)F)cn2)CC1, the “activity change, negative = toxicity” value was 1.79% (inactive).
In the case of Cc1cc2oc3ccc(NCCCN4CCOCC4)cc3c(=O)c2cc1C, the “activity change, negative = toxicity” value is reported as 3.8% (inactive).
In the case of CN1CCN(C(=O)c2cc3sc4ccccc4c3s2)CC1, the “activity change, negative = toxicity” value is reported as 3.61% (inactive).
For COC(=O)CN(c1cc(Cl)ccc1OC)S(=O)(=O)c1ccc(OC)c(OC)c1, the “activity change, negative = toxicity” value was 4.16% (inactive).
For Cc1ccc(S(=O)(=O)N(C)C)cc1NC(=O)COC(=O)C1CCCC1, the “activity change, negative = toxicity” value was 3.55% (inactive).
For O=C(NC1CCCC1)c1nc(-c2c(F)cccc2F)oc1-c1ccccc1, the “activity change, negative = toxicity” value was 4.75% (inactive).
In the case of Cc1cccc(C)c1OCC(O)Cn1ccnc1C (stereo not given), the “activity change, negative = toxicity” value is reported as 0.445% (inactive).
With Cc1cccc(C(=O)OCC(=O)NCc2ccc(Cl)cc2)c1 the “activity change, negative = toxicity” value was 6.43% (inactive).
In the case of CN1CCC(=O)N([C@H](COc2ccccc2)Cc2ccccc2)CC1, the “activity change, negative = toxicity” value is reported as -1.58% (inactive).
With O=C(Cc1cn(Cc2ccccc2)c2ccccc12)Nc1ccc(Oc2cccnc2)cc1 the “activity change, negative = toxicity” value was 6.03% (inactive).
In the case of COc1ccc(NC(=O)c2cc3ccccc3cc2O)cc1, the “activity change, negative = toxicity” value is reported as 5.07% (inactive).
For O=C(Oc1ccccc1)c1ccccc1C(=O)Oc1ccccc1, the “activity change, negative = toxicity” value was 1.83% (inactive).
For Cc1ccccc1-c1ccc(C2[C@@H]3CN(C(=O)Cc4ccncc4)C[C@H]2N3)cc1 (stereo not given in full), the “activity change, negative = toxicity” value was 3.86% [at 21 µM] (inactive).
With COCCNC(=O)C1(C)CCCN(C(=O)c2ccccc2)C1 (stereo not given) the “activity change, negative = toxicity” value was 0.534% (inactive).
In the case of CC(C)c1ccc(NC(=O)[C@H](NC(=O)[C@@H]2Cc3ccccc3CN2)c2ccccc2)cc1, the “activity change, negative = toxicity” value is reported as 3.25% (inactive).
With COc1ccc(S(=O)(=O)N2CCC(C(=O)N[C@H](C(=O)NCc3ccccc3)C(C)C)CC2)cc1 the “activity change, negative = toxicity” value was -1.57% (inactive).
With COc1ccc2c(C)c(CCC(=O)NC3CC3)c(=O)oc2c1C the “activity change, negative = toxicity” value was 4.32% (inactive).
With C[C@@H]1CN([C@H](C)CO)C(=O)Cc2cc(NC(=O)C3CC3)ccc2O[C@H]1CN(C)C(=O)Nc1ccccc1 the “activity change, negative = toxicity” value was 6.32% [at 21 µM] (inactive).
For CCc1nnc(N2C(=O)c3ccccc3C2(O)c2ccccc2)s1 (stereo not given), the “activity change, negative = toxicity” value was 0.278% (inactive).
With O=C(O)CCCCCCCCc1cn(CCc2c[nH]c3ccccc23)nn1 the “activity change, negative = toxicity” value was 1.36% (inactive).
In the case of CCN1C(=NCCc2c[nH]c3ccccc23)N[C@@H](c2ccccc2)[C@H](C(=O)OC)[C@H]1C, the “activity change, negative = toxicity” value is reported as 3.65% (inactive).
With CCOc1ccc2[nH]c3ncccc3c(=O)c2c1 the “activity change, negative = toxicity” value was 10.9% (inactive).
For C[C@@H]1CCCCO[C@@H](CN(C)C(=O)C2CCCCC2)[C@H](C)CN([C@H](C)CO)C(=O)c2cc(NC(=O)c3ccncc3)ccc2O1, the “activity change, negative = toxicity” value was 3.35% (inactive).
For C[C@@H]1CCCCO[C@@H](CN(C)S(=O)(=O)c2ccc(F)cc2)[C@@H](C)CN([C@@H](C)CO)C(=O)c2cc(NC(=O)c3ccccc3)ccc2O1, the “activity change, negative = toxicity” value was -0.972% (inactive).
With O=C1Nc2ccccc2C(=O)N(C2CCCC2)C1C(=O)NC1CC1 (stereo not given) the “activity change, negative = toxicity” value was 2.89% (inactive).
With COc1cc(OC)cc(C(=O)Nc2ccc3nc4n(c(=O)c3c2)CCCC4)c1 the “activity change, negative = toxicity” value was 4.55% (inactive).
With CC(C)(C)NC(=O)c1cccc(NC(=O)c2ccc3c(c2)C(=O)N(C(C)(C)C)C3=O)c1 the “activity change, negative = toxicity” value was 7.87% (inactive).
With O=C(c1ccccc1Cc1ccccc1)N1CCN(S(=O)(=O)c2ccccc2)CC1 the “activity change, negative = toxicity” value was -0.548% (inactive).
With Cc1cc2oc(=O)cc(Cn3ccnc3)c2cc1Cl the “activity change, negative = toxicity” value was 5.68% (inactive).
With COc1ccc2c3c([nH]c2c1)[C@H](CO)N(C(C)=O)CC31CN(C(=O)c2cccc(F)c2)C1 the “activity change, negative = toxicity” value was 1.32% (inactive).
In the case of COc1ccc2c3c([nH]c2c1)[C@H](CO)N(C(=O)Nc1cccc(F)c1)CC31CN(S(=O)(=O)c2ccccc2)C1, the “activity change, negative = toxicity” value is reported as -22.3% (inactive).
For O=S(=O)(c1cccs1)N1CCN(c2ccnc3cc(Cl)ccc23)CC1, the “activity change, negative = toxicity” value was 1.26% (inactive).
With CN(C[C@H](Cc1ccccc1)N(C[C@@H](CC1CCCCC1)N(CCc1ccccc1)N=O)N=O)N=O the “activity change, negative = toxicity” value was 5.21% (inactive).
In the case of CCCCCC(=O)N1C[C@@H](O)[C@H](n2cc(COC(=O)c3ccccc3)nn2)C[C@@H]1c1ccc(C)cc1, the “activity change, negative = toxicity” value is reported as 2.72% (inactive).
With O=C(C1CCCCC1)N1C[C@H](O)[C@@H](n2cc(C3CC3)nn2)C[C@@H]1c1ccccc1 the “activity change, negative = toxicity” value was 2.27% (inactive).
With Cc1noc(C)c1NC(=O)Nc1ccc2c(c1)C(=O)N([C@@H](C)CO)C[C@@H](C)[C@@H](CN(C)C)OCCCC[C@@H](C)O2 the “activity change, negative = toxicity” value was 6.53% (inactive).
For CCOC(=O)N1CCC(NCCNC(=O)c2ccc(F)c(F)c2)CC1, the “activity change, negative = toxicity” value was 3.93% (inactive).
For COc1ccc(CN2CCC(C(=O)NC(c3ccc4c(c3)OCO4)c3ccccn3)CC2)cc1 (stereo not given), the “activity change, negative = toxicity” value was -3.27% (inactive).
For C[C@H](NC(=O)C1CCN(S(=O)(=O)c2ccccc2)CC1)C(=O)NCc1cccnc1, the “activity change, negative = toxicity” value was 0.309% (inactive).
With COc1ccc(C2NC(=O)NC(C)=C2C(=O)Nc2cccc(C)c2C)cc1 (stereo not given) the “activity change, negative = toxicity” value was 1.37% (inactive).
With CCN(C[C@H]1N[C@@](C)(C(=O)OC)[C@H]2C(=O)N(C)C(=O)[C@@H]12)S(=O)(=O)c1ccc(-c2ccccc2)cc1 the “activity change, negative = toxicity” value was 0.033% (inactive).
In the case of CC(C)CCNC(=O)C1CC(c2ccccc2C(F)(F)F)=NO1 (stereo not given), the “activity change, negative = toxicity” value is reported as -2.08% (inactive).
With Cc1cccc(N(CC(=O)NC2CC2)S(=O)(=O)c2ccc(Cl)cc2)c1 the “activity change, negative = toxicity” value was 1.14% (inactive).
For COc1ccc2c3c([nH]c2c1)[C@@H](CO)N(Cc1ccc(F)cc1)CC31CN(C(=O)NC(C)C)C1, the “activity change, negative = toxicity” value was -0.014% [at 21 µM] (inactive).
